Shown is part of a subset that was picked to be rich in hits.
PRC2 inh: blocks human EZH2/PRC2 H3K27 methylation | inhibition, % at 12.5 µM | 0.35% of 57,000 active | Q15910 | DELFIA TRF, 1 h;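 active = mean inhibition of replicates at least 50% and every single replicate also reaching 50%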;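 note: dimethyl H3K27 on biotinylated H3 21-44 peptide detected by antibody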
Target sequence (Q15910 whole entry, looked up): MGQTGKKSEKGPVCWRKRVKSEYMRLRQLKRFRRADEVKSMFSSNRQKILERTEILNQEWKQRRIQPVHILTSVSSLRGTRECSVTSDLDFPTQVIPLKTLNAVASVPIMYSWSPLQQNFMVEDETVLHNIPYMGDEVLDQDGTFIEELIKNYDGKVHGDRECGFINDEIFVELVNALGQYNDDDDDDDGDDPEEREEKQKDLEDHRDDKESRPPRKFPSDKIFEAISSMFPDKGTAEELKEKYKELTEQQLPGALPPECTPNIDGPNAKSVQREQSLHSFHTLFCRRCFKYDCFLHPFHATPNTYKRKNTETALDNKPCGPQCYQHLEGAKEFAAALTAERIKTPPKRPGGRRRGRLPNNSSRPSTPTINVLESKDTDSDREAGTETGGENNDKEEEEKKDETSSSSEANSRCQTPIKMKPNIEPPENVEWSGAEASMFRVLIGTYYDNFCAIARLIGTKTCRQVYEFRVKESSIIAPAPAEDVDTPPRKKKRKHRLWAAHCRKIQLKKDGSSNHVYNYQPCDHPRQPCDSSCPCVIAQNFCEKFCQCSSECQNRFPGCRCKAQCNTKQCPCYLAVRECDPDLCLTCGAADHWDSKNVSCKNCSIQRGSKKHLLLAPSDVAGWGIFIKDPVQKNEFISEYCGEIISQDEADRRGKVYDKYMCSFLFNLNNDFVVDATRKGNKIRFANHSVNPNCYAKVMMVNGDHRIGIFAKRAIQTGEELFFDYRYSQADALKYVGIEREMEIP
Each line names hits and unclear results; the compound was inactive in the other large screens.

COc1cccc(C(=O)Nc2ccc3c(c2)C(=O)N(C)C[C@H](OC)[C@@H](C)CN(CCc2ccccc2)[C@@H](C)CO3)c1	none
CCCCCCCCc1ccc(-c2ccc(C(=O)O)cc2)cc1	PRC2 inh 72
CO[C@H]1CN(C)C(=O)c2ccc(NS(C)(=O)=O)cc2OC[C@@H](C)N(Cc2cncnc2)C[C@@H]1C	none
COC(=O)c1ccc(NC(=O)CCC(=O)c2ccc(C)cc2C)cc1	none
COc1ccc([Si](C)(C)[C@@H]2[C@@H](CCn3cc([C@H](O)c4ccccc4)nn3)O[C@]3(C(=O)N(c4ccccc4)c4ccccc43)[C@H]2C)cc1	none
Cc1ccc(NC(=O)CCC(=O)c2ccc(Oc3ccccc3)cc2)cc1	PRC2 inh 52
COc1ccc([Si](C)(C)[C@@H]2[C@@H](CCO)O[C@]3(C(=O)N(C)c4ccccc43)[C@H]2C)cc1	none
C[C@H]1CN([C@@H](C)CO)S(=O)(=O)c2ccc(C#CC(C)(C)O)cc2O[C@@H]1CN(C)C(=O)C1CCC1	none
C=C1CCC2C(C)(CO)CCCC2(C)C1CC/C(C)=C/C(=O)O (configuration not stated)	none
Cc1ccc(NC(=O)CSc2nc3ccccc3s2)cc1C	PRC2 inh 55
CN(C)CC(=O)N[C@H]1CC[C@@H](CC(=O)NCCN2CCCCC2)O[C@@H]1CO	none
Brc1ccc2noc(-c3ccccc3)c2c1	PRC2 inh 63
C[C@@H]1CN([C@@H](C)CO)S(=O)(=O)c2ccc(C#CC3CC3)cc2O[C@@H]1CN(C)Cc1ccc(F)cc1	none
C[C@@H]1CN([C@@H](C)CO)C(=O)c2cc(C#Cc3ccncc3)cnc2O[C@@H]1CN(C)CC1CCOCC1	none
Cc1ccccc1-c1ccc2c(c1)O[C@H](CN(C)CC1CC1)[C@H](C)CN([C@H](C)CO)S2(=O)=O	none
Cc1ccc(S(=O)(=O)NC(C)C(=O)Nc2ccc(Oc3ccccc3)cc2)cc1 (configuration not stated)	none
O=C(C[C@H]1C=C[C@H](NC(=O)c2ccc3c(c2)OCO3)[C@@H](CO)O1)NC1Cc2ccccc2C1	none
CC(=O)n1cc([C@@H]2C=C(C(=O)N3CCCCCCC3)O[C@H](OCc3ccc(CO)cc3)C2)c2ccccc21	none
NC(=O)CSc1nc2ccccc2n1Cc1ccccc1F	none
COc1ccc(NC(=O)CSc2nc3ccccc3c(=O)[nH]2)cc1Cl	none
COc1ccc([Si](C)(C)[C@@H]2[C@@H](CCO)O[C@]3(C(=O)N(Cc4ccc(NC(C)=O)cc4)c4ccccc43)[C@H]2C)cc1	none
COc1cccc(-c2cn(CC[C@@H]3CC[C@@H](NC(=O)CC4CC4)[C@@H](CO)O3)nn2)c1	none
CCOC(=O)c1c(NC(=O)C2CC(Cl)=CCC2C(=O)O)sc2c1CC(C)CC2 (configuration not stated)	none
C/C(=C/C(=O)O)CCC1C(C)CCC2C(C)(C=O)C(O)CCC12C (configuration not stated)	none
CC(C)CC(=O)c1c(O)cc(O)cc1OC1OC(COC(=O)c2cc(O)c(O)c(O)c2)C(O)C(O)C1O (configuration not stated)	PRC2 inh 93.9
O=C(C[C@H]1C[C@H]2c3cc(NS(=O)(=O)c4ccccc4)ccc3O[C@H]2[C@@H](CO)O1)NCC(F)(F)F	none
C[C@@H]1CN([C@@H](C)CO)C(=O)c2cc(NC(=O)CCCCCC(=O)Nc3ccccc3N)ccc2O[C@H]1CN(C)S(=O)(=O)c1cn(C)cn1	none
C[C@@H]1CN([C@@H](C)CO)C(=O)c2cccc(NC(=O)c3cnccn3)c2O[C@H]1CN(C)Cc1ccccc1	none
O=C(C[C@@H]1C=C[C@H](NC(=O)C2CC2)[C@H](CO)O1)NC1CCC1	none
Cc1ccc(-c2ccc3c(c2)O[C@H](CN(C)Cc2ccc(C(=O)O)cc2)[C@@H](C)CN([C@H](C)CO)S3(=O)=O)cc1	PRC2 inh 50
N#CC(C#N)=C(N)/C(C#N)=C/c1cc(O)c(O)c(O)c1	none
O=C(OCC1OC(Oc2ccc(O)cc2COC(=O)C2(O)C(O)CCC(=O)C2O)C(O)C(O)C1O)c1ccccc1 (configuration not stated)	none
COC(=O)C(CC#Cc1ccc2c(c1)[C@]1(C(=O)N2)[C@H](C(=O)O)[C@H]2C(=O)O[C@H](c3ccccc3)[C@H](c3ccccc3)N2[C@@H]1c1ccc(OCCO)cc1)C(=O)OC	none
Cc1cc(=O)[nH]c(SCCCOc2ccc([N+](=O)[O-])cc2)n1	none
Cc1sc2ncnc(SCC(=O)c3ccc(Cl)c(Cl)c3)c2c1C	none
Brc1ccc2nc(NCc3ccccn3)nc(-c3ccccc3)c2c1	none
COc1ccc([Si](C)(C)[C@H]2[C@H](CCn3cc([C@H](O)c4ccccc4)nn3)O[C@@]3(C(=O)N(C)c4c(Br)cc(C)cc43)[C@@H]2C)cc1	none
O=C(O)C[C@H]1C=C[C@H](NC(=O)Nc2cc(F)ccc2F)[C@H](CO)O1	none
C/C(=C\C(=O)O)CCC1C(C)(O)CCC2C(C)(CO)CCCC12C (configuration not stated)	PRC2 inh 65
O=C(CSc1nc2ccccc2c(=O)[nH]1)Nc1ccc(Br)c(Cl)c1	PRC2 inh 55.4
COc1ccc([Si](C)(C)[C@@H]2[C@@H](CCO)O[C@]3(C(=O)N(C)c4c(Br)cc(C)cc43)[C@H]2C)cc1	PRC2 inh 51.6
CCCN(C)C[C@@H]1OCCCC[C@H](C)Oc2ccc(NC(=O)Nc3ccc(F)cc3)cc2C(=O)N([C@@H](C)CO)C[C@@H]1C	none
COc1ccc(CN(C)C[C@H]2Oc3ccc(NC(=O)Nc4c(C)noc4C)cc3C(=O)N([C@@H](C)CO)C[C@@H]2C)cc1	none
CN1CCN(C(=O)C[C@@H]2CC[C@@H](NC(=O)Nc3ccccc3F)[C@H](CO)O2)CC1	none
C[C@H](CO)N1C[C@H](C)[C@H](CN(C)C(=O)C2CC2)Oc2ncc(Br)cc2C1=O	none
CC(C)=CCN[C@H](CO)c1ccccc1	none
CC1OC(OCC2OC(Oc3c(-c4ccc(O)c(O)c4)oc4cc(O)cc(O)c4c3=O)C(O)C(O)C2O)C(O)C(O)C1O (configuration not stated)	none
COC(=O)c1ccccc1NC(=O)C1CCCN(S(=O)(=O)c2ccccc2)C1 (configuration not stated)	none
O=C(CSc1nc2ccccc2c(=O)[nH]1)Nc1ccc(F)c(Cl)c1	none
CCc1ccc(NC(=O)CSc2nc(-c3ccc(OC)cc3)cc(=O)[nH]2)cc1	none
CCOC(=O)c1c(-c2ccc(C)cc2)csc1NC(=O)c1cccc(OC(C)=O)c1	none
CN1CCN(C(=O)C[C@H]2C[C@@H]3c4cc(NS(=O)(=O)c5ccc(F)cc5)ccc4O[C@@H]3[C@H](CO)O2)CC1	none
COc1c(O)cc2c(=O)oc3c(OC)c(O[C@@H]4OC[C@@H](O)[C@H](O)[C@H]4O)cc4c(=O)oc1c2c34	PRC2 inh 80.2
CCOC(=O)c1c(NC(=O)CSc2ncn[nH]2)sc2c1CCCCC2	none
C[C@@H]1CN([C@@H](C)CO)C(=O)c2cccc(NC(=O)C3CC3)c2O[C@@H]1CN(C)S(C)(=O)=O	none
OCCCNc1nc(-c2ccccc2Cl)c2cc(Br)ccc2n1	none
CCOC(=O)c1c(-c2ccc(Cl)cc2)csc1NC(=O)C1CCCCC1C(=O)O (configuration not stated)	PRC2 inh 58

Source: PubChem
